Experimental data: the supplement of paper PMC6555819

Experiments:
Assay in all cases: PBM binding z-score (relative to random genomic background probes); higher = stronger binding; sequences stand for … in GC…GCGATTGACAGCGTAGAATGAAGG
[1] = test system: FXR:RXRa (NR concentration 270 nM, RXRa partner concentration 90 nM)
Method in brief: (§1)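 Ligand-free nuclear receptor dimers were bound for 1 h to custom Agilent 4×180K protein-binding microarrays. Detection used antibodies against each partner (one per run). Binding z-scores rest on regression-normalized fluorescence, with random background probes as the reference.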

[2] = test system: LXRa:RXRa (NR concentration 270 nM, RXRa partner concentration 90 nM)
Method in brief: as §1

[3] = test system: LXRa homodimer (NR concentration 270 nM)
Method in brief: as §1

[4] = test system: LXRb:RXRa (NR concentration 270 nM, RXRa partner concentration 90 nM)
Method in brief: as §1

[5] = test system: LXRb homodimer (NR concentration 270 nM)
Method in brief: as §1

[6] = test system: PPARa:RXRa (NR concentration 270 nM, RXRa partner concentration 90 nM)
Method in brief: as §1

[7] = test system: PPARg:RXRa (NR concentration 180 nM, RXRa partner concentration 90 nM)
Method in brief: as §1

[8] = test system: PPARg:RXRa 270nM:90nM, anti-RXR (NR concentration 270 nM, RXRa partner concentration 90 nM)
Method in brief: as §1

[9] = test system: PPARg:RXRa 30nM:10nM, anti-RXR (NR concentration 30 nM, RXRa partner concentration 10 nM)
Method in brief: as §1

[10] = test system: PPARg:RXRa 90nM:30nM, anti-RXR (NR concentration 90 nM, RXRa partner concentration 30 nM)
Method in brief: as §1

[11] = test system: PPARg:RXRa DBDmut IVT, anti-RXR (DBD mutation: RXRa K156A/R161A, NR concentration 270 nM, RXRa partner concentration 90 nM)
Method in brief: as §1

[12] = test system: PPARg:RXRa IVT, anti-PPARg (NR concentration 270 nM, RXRa partner concentration 90 nM)
Method in brief: as §1

[13] = test system: PPARg DBDmut:RXRa IVT, anti-PPARg (DBD mutation: PPARg1 K132A/R137A, NR concentration 270 nM, RXRa partner concentration 90 nM)
Method in brief: as §1

[14] = test system: PPARg DBDmut IVT, anti-PPARg (DBD mutation: PPARg1 K132A/R137A, NR concentration 270 nM)
Method in brief: as §1

[15] = test system: PPARg homodimer (NR concentration 180 nM)
Method in brief: as §1

[16] = test system: PXR:RXRa (NR concentration 270 nM, RXRa partner concentration 90 nM)
Method in brief: as §1

[17] = test system: PXR homodimer (NR concentration 270 nM)
Method in brief: as §1

[18] = test system: RARa:RXR (NR concentration 270 nM, RXRa partner concentration 90 nM)
Method in brief: as §1

[19] = test system: RARa homodimer (NR concentration 270 nM)
Method in brief: as §1

[20] = test system: RARb:RXRa (NR concentration 270 nM, RXRa partner concentration 90 nM)
Method in brief: as §1

| Sequence | PBM binding z-score [1] | PBM binding z-score [2] | PBM binding z-score [3] | PBM binding z-score [4] | PBM binding z-score [5] | PBM binding z-score [6] | PBM binding z-score [7] | PBM binding z-score [8] | PBM binding z-score [9] | PBM binding z-score [10] | PBM binding z-score [11] | PBM binding z-score [12] | PBM binding z-score [13] | PBM binding z-score [14] | PBM binding z-score [15] | PBM binding z-score [16] | PBM binding z-score [17] | PBM binding z-score [18] | PBM binding z-score [19] | PBM binding z-score [20] |
| --- | --- | --- | --- | --- | --- | --- | --- | --- | --- | --- | --- | --- | --- | --- | --- | --- | --- | --- | --- | --- |
| TCTATTAGTTGATTAGGGCCACCGAAACAGCGGA | 0.951 | 0.434 | 0.125 | 0.653 | 0.614 | 0.786 | -0.0833 | 1.9 | 3.63 | 2.7 | 1.82 | 0.608 | 0.893 | 0.609 | 0.28 | 0.517 | 0.469 | 0.615 | 1.05 | 0.596 |
| ACCTCTAGGTAACAAGTTCAGTGAAAGAGAGGAC | 0.245 | 0.295 | 0.188 | 0.426 | -0.0173 | 1.02 | 1.18 | 1.5 | 0.452 | 1.29 | 3.28 | 2.07 | 0.823 | 0.266 | 0.609 | 1.57 | 1.32 | 0.59 | -0.291 | 1.51 |
| CCTACTGGGCCAGCAGGTCATTGATATCAACGTT | 0.852 | 0.958 | 0.496 | 1.21 | -0.78 | 2.51 | 2.26 | 2.84 | 1.09 | 2.63 | 3.7 | 4.16 | -0.155 | -0.528 | 1.02 | 1.46 | -0.0906 | 1.8 | -0.335 | 1.88 |
| CGAACCAGGTCATTGACAGGACAGTGAATAGTAA | 5.53 | 3.65 | 0.747 | 2.7 | 0.324 | 4.37 | 4.46 | 4.07 | 0.956 | 2.96 | 4.92 | 5.01 | 0.122 | 0.405 | 1.32 | 2.53 | 0.75 | 2.92 | 0.518 | 3.58 |
| GTACCAAGGTGAATAGGTCGTTGGTGAGTAGGCG | 0.874 | 0.844 | -0.171 | 0.388 | -0.834 | 2.25 | 1.17 | 1.93 | 0.116 | 1.13 | 1.63 | 2.76 | -0.162 | -0.965 | 0.877 | 0.626 | -0.0296 | 1.9 | -0.0597 | 2.1 |
| ACTAGCAGGCCACGTTTGGGTCACTCAAACAAAG | 0.331 | 0.116 | -0.479 | 0.601 | -0.41 | 1.42 | 0.444 | 0.355 | -0.448 | -0.155 | 1.75 | 1.88 | -0.646 | -0.408 | 0.639 | 0.56 | -0.664 | 1.3 | -0.197 | 1.58 |
| TCGAGTAGGTTACCAATCGGGCATTCAGCTTTCT | -0.222 | 0.961 | -0.836 | -0.125 | -1.27 | 0.717 | -0.0284 | 1.08 | 1.26 | 1.27 | 3.13 | 2.4 | -0.0689 | -0.723 | -0.473 | -0.159 | -0.753 | -0.172 | -0.843 | 0.778 |
| GCTTACGGGTCAAAGGTTTTAGCATGAATAGAAT | 6.63 | 4.06 | 0.0126 | 4.17 | 0.372 | 5.95 | 9.13 | 7.88 | 6.54 | 8.43 | 4.96 | 5.14 | 1.91 | 1.07 | 3.2 | 4.06 | 0.129 | 5.58 | 0.298 | 3.98 |
| TCAGACAGGTGAAGTTAACTCAGGTACGCAGTCG | 0.865 | 0.967 | 0.0333 | 0.725 | -0.0783 | 1.17 | 0.534 | 2.18 | 3.93 | 2.75 | 2.34 | 0.646 | 0.282 | -0.426 | 0.226 | 0.543 | 0.31 | 0.876 | 0.495 | 1.03 |
| CGTCCAAGGTCAAAGGTCTGTGAAGAGATGACGG | 7.64 | 5.46 | 1.27 | 4.26 | 0.554 | 5.87 | 7.08 | 6.81 | 4.47 | 6.48 | 3.5 | 4.39 | 1 | 0.0198 | 3.15 | 4.82 | 1.13 | 6.06 | 0.626 | 5.4 |
| ACTAGCAGGCCAAGGGTCACTGAAGATTAGTCCG | 3.07 | 2.89 | 0.0691 | 2.66 | -0.585 | 4.73 | 8.44 | 7.62 | 6.5 | 8.43 | 1.21 | 4.08 | 0.528 | 0.377 | 5.87 | 3.39 | -0.283 | 4.86 | 0.818 | 3.76 |
| CTCGAAAGGTCGGTTGAGGTGAGTATGCGGATAA | 2.51 | 1.72 | -0.105 | 1.27 | -0.0928 | 2.67 | 0.178 | 1.24 | 0.131 | 0.771 | 0.239 | 1.05 | -0.43 | 0.0422 | 1.08 | 2.93 | 0.0767 | 2.11 | 0.202 | 3.01 |
| CCTACTGGGCAATCAGGTCATTGATATCAACGTT | 0.891 | 1 | 0.766 | 1.27 | -0.496 | 2.26 | 1.34 | 2.44 | 0.371 | 1.25 | 2.45 | 3.55 | 0.181 | -0.716 | 0.487 | 1.48 | 0.775 | 1.95 | 0.376 | 1.69 |
| TCAGACAGGTGAACGTAACTCAGGTACGCAGTCG | 0.443 | 0.558 | -0.111 | 0.538 | -0.313 | 1.43 | 1.05 | 2.06 | 3.66 | 2.83 | 2.71 | 1.55 | 0.22 | -0.331 | 0.406 | 0.573 | 0.448 | 0.752 | 0.0461 | 1.19 |
